Data as given in PubChem BioAssay (NCI).
About 83,000 compounds went through this panel and 20% of them were active in at least one assay; those are over-represented in the sample as a whole.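 The test compound was applied at a single concentration to cells in 96-well plates for 48 hours, and percent growth was recorded.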 Unmarked numbers belong to inactive results. Active and inactive are the calls of the source. Rule for the calls: active = growth percent below 10; inactive = the rest.

The compounds below were run on SK-MEL-2 melanoma (assay: NCI-60 one-dose screen, 48 h (100 = growth as untreated, 0 = no growth, -100 = all killed)). Conditions: 10 µM.

In order of falling growth:
1. C=CCSC(CC)(CC)C(=O)NC  109%
2. Clc1ccc(C2=NN=C3C(Cc4ccccc4)=Nc4ccccc4N3C2)cc1  105%
3. Cc1c(Cl)cccc1NC(=O)CCCl  103%
4. N#CCc1csc(Cc2ccccc2)n1  101%
5. CCN(CC)CC(=O)N(CC)c1ccc(C)c(Cl)c1  99.5%
6. CC(=O)C1N=NCC1c1ccccc1 (centres undefined)  97.3%
7. CC(C)(C)OC(=O)CN1CCc2c(sc3ncnc(N/N=C/c4ccccc4Br)c23)C1  87.4%
8. CCN(CC)CCOc1cccc2c1C(=O)c1cccc(OCCN(CC)CC)c1C2=O  32.1%

With `COc1cc(-c2csc(NC(=O)Nc3ccc(Cl)c(C(F)(F)F)c3)n2)cc(OC)c1OC` the growth was -14.3% (active).

What follows are compounds tested on EKVX NSCLC in the same assay as above. Conditions: 10 µM.

In order of falling growth:
1. Cc1[nH]c2ccccc2c1/C=N/Nc1ncnc2sc3c(c12)CCN(CC(=O)OC(C)(C)C)C3  134%
2. Cc1c(Cl)cccc1NC(=O)CCCl  106%
3. N#CCc1csc(Cc2ccccc2)n1  105%
4. CCN(CC)CC(=O)N(CC)c1ccc(C)c(Cl)c1  105%
5. C=CCSC(CC)(CC)C(=O)NC  104%
6. Cc1ccc(/C=C2/C(=O)N(C)c3ccc(S(=O)(=O)Nc4ccc(C(C)(C)C)cc4)cc32)s1  103%
7. Cc1c(Cl)cccc1NC(=O)CN1CCOCC1  102%
8. O=C1CSC(=S)N1/N=C/c1ccc(Cl)s1  101%
9. CCCc1cn(CC(=O)Nc2nc3ccccc3s2)nn1  101%
10. CC(=O)C1N=NCC1c1ccccc1 (centres undefined)  101%
11. C1CN(CC2CCC(CN3CCOCC3)O2)CCO1 (centres undefined)  100%
12. CCOS(=O)(=O)c1c(C(C)C)cc(C(C)C)cc1C(C)C  97.8%
13. O=C(Nc1nc(-c2ccccc2)nc2c1sc(=S)n2-c1ccccc1)C(F)(F)F  97.2%
14. CCN(CC)CCOc1cccc2c1C(=O)c1ccccc1C2=O  95.2%
15. O=C(CC(CC(=O)c1ccccc1)c1ccccc1O)c1ccccc1  95%
16. Cc1cc(=O)n2nnc3cc(Cl)c(Cl)cc3n12  92.6%
17. CC(=O)[C@H]1CC[C@]2(C)[C@@H]1CC[C@@H]1[C@@]3(C)CC(CCC#N)(CCC#N)C(=O)C(C)(C)[C@@H]3CC[C@]12C  91.8%
18. Clc1ccc(C2=NN=C3C(Cc4ccccc4)=Nc4ccccc4N3C2)cc1  86%
19. COc1cc(OC)c2c(=O)c(O)c(-c3ccccc3)oc2c1  83.4%
20. CC(C)CCN(CCC(C)C)CC(=O)Nc1ccc(S(=O)(=O)c2ccc(NC(=O)CN(CCC(C)C)CCC(C)C)cc2)cc1  83.1%
21. O=C(CCn1cnc2c(cc(-c3ccccc3)n2-c2ccccc2)c1=O)Nc1ccc(F)cc1  80.8%
22. CNS(=O)(=O)Oc1ccc(-c2sc3cc(OS(=O)(=O)NC)ccc3c2C(=O)c2ccc(OCCN3CCCCC3)cc2)cc1  79.6%
23. CCOC(=O)c1cc(C(=O)c2cc(OC)cc(OC)c2)n2nc(C)ccc12  75.5%
24. Cc1ccc(NCCNCC(C)(C)O)c2c(=O)c3ccc(Cl)cc3sc12  71.8%
25. CC(CN(C)C)Oc1ccc(OC(C)CN(C)C)c2c1C(=O)c1ccccc1C2=O (centres undefined)  70.7%
26. COc1cc(-c2nn(-c3cccc(NC(=O)NCCNC(=O)c4cccc(C(F)(F)F)c4)c3)cc2-c2ccncc2)ccc1Cl  60.1%
27. Cc1c[nH]c(=O)n(Cc2nnc(CCC(=O)c3nc4ccccc4[nH]3)o2)c1=O  54.9%
28. CCN(CC)CCOc1cccc2c1C(=O)c1cccc(OCCN(CC)CC)c1C2=O  53.6%
29. CC(C)(C)OC(=O)CN1CCc2c(sc3ncnc(N/N=C/c4ccccc4Br)c23)C1  44.5%
30. COc1cc(Cc2cc(-c3ccccc3)n[nH]c2=O)cc(OC)c1OC  43.6%
31. COc1cc(-c2nn(-c3cccc(NC(=O)CCNc4ccc(N5CCOCC5)cc4)c3)cc2-c2ccncc2)ccc1Cl  39.4%
32. O=C(N/N=C/c1cc([N+](=O)[O-])ccc1O)c1cccc2ccccc12  33.5%
33. COc1cc(-c2nn(-c3ccc(NC(=O)NCCNS(=O)(=O)c4ccc(F)cc4)cc3)cc2-c2ccncc2)ccc1Cl  33%
34. CCCCN(CCCC)C(=O)[C@H](CC)[C@@H]1CC[C@@H](C)[C@@H]([C@H](C)[C@@H](O)[C@@H](C)C(=O)[C@H](CC)C2O[C@]3(C=CC(=O)[C@]4(CC[C@@](C)([C@H]5CC[C@](O)(CC)[C@H](C)O5)O4)O3)[C@H](C)C[C@@H]2C)O1 (some centres undefined)  27.7%
35. CN(C)CCOc1ccccc1NC1=C(Cl)C(=O)C(Nc2ccccc2OCCN(C)C)=C(Cl)C1=O  16%
36. CCn1c(SCc2ccc(C)cc2)nnc1-c1nn(-c2ccc(Cl)cc2Cl)c(-c2ccc(Cl)cc2)c1C  10.4%

With `CC(=O)N[C@H](C(=O)N[C@@H](CCCNC(=N)N)C(=O)N[C@@H](CCCCN)C(=O)N[C@@H](CCCNC(=N)N)C(=O)N[C@]1(C)CCCCCC/C=C\CCC[C@@](C)(C(=O)N[C@@H](CCCNC(=N)N)C(=O)N[C@@H](CCC(=O)O)C(=O)N[C@@H](CC(C)C)C(=O)N[C@H](C(=O)N[C@@H](CCC(=O)O)C(N)=O)C(C)C)NC(=O)[C@H](CCC(N)=O)NC(=O)[C@H](CC(C)C)NC(=O)[C@H](CC(C)C)NC(=O)[C@H](CCCNC(=N)N)NC(=O)[C@H](CCCNC(=N)N)NC(=O)[C@H](CC(C)C)NC1=O)C(C)C` the growth was -22.3% (active).
In the case of `CC(C)(C)OC(=O)CN1CCc2c(sc3ncnc(N/N=C/c4cccc5ccccc45)c23)C1`, the growth is reported as 2.48% (active).
`COc1ccc(-c2cc(-c3ccccc3)nc(SCCCC(=O)NO)n2)cc1` was tested, and the growth was -23.3% (active).
With `COc1cc(-c2csc(NC(=O)Nc3ccc(Cl)c(C(F)(F)F)c3)n2)cc(OC)c1OC` the growth was 2.12% (active).
